Where “and” joins values, the source holds several entries; their conditions need not be identical. Equal entries are not always repeated. About 2,700 (4%) of roughly 68,000 compounds showed an effect of 50% or more. This is one part of a sample in which strong results are shown more often than they occur.
System: Plasmodium berghei
Assay: Screen against P. berghei liver stage (PbLuc), transformed with Luciferase, at 2uM
Format: functional, HepG2
Conditions: tested at 2 uM

SMILES	INHIBITION [%]	INHIBITION (2 µM)
CCCc1nc2c(c(C)c(C)n2Cc2ccccn2)c(N)c1CC	-17.84	
O=C1CC(c2ccc(C(=O)O)cc2)c2ncn(-c3cccc(Cl)c3)c2N1 (stereo not given)	53.61	
CCCc1[nH]n(C)c(=N)c1-c1ccc2c(c1)OCO2	5.92	
NC(=O)c1cc2c(nc1N)CCN(C(=O)C1CCCCC1)C2	6.97	
Cc1cnc2n(c1=O)CC(C(=O)Nc1ccccc1Cl)CS2 (stereo not given)	-51.94	
Cc1cc(C(=O)N2CCc3ncnc(-c4cnn(C)c4)c3CC2)c(C)o1	55.94	
O=C(CSC1CCCC1)N1CCN(C(=O)C2CC2c2cccs2)CC1 (stereo not given)	10.39	
O=C(Cc1cccc(F)c1)NCCNCc1cccc(O)c1	57.33	
COc1ccccc1-n1cc(C(=O)NCCCn2ccnn2)cn1	32.73	
CN(C(=O)c1ncn2c1CN(C)S(=O)(=O)c1ccccc1-2)C1CC1	60	
CCOC(=O)c1ccc(N2CCN(Cc3c(C)nn(C)c3Cl)CC2)nc1	55.7	
Cc1nc(Nc2ncc(C)s2)cc(C2CCCN2)n1 (stereo not given)	-30.88	
Cc1ccc(CN2CCn3c(CNC(=O)c4cccn4C)cnc3C2)s1	-40.86	
COc1cccc2c1N(Cc1nc(C3CC3)no1)CCC2	64.22	
N#Cc1ccccc1CN1C[C@H]2CC[C@@H](C1)N(Cc1cscn1)C2=O	-66.52	
COc1ccc(Cl)cc1-n1cnc(CCNC(C)=O)c1	26.74	
Cc1cc(CN2CCCC(Cn3cncn3)C2)no1 (stereo not given)	-50.13	
Cc1ccc(S(=O)(=O)NCC(C)C#N)cc1Br (stereo not given)	4.88	
CCCN1CCCN(C(=O)c2ccc(Oc3cccnc3)cc2)CC1	35.37	
CNc1[nH]nc(N)c1C(=O)Nc1ccc(OC)cc1	52.21	
Cc1ccc2nc(C3CCCN3Cc3scnc3C)[nH]c2c1 (stereo not given)	47.23	
Cc1nc(O)c2c(n1)CCN(Cc1cc(C)sc1C)CC2	-0.21	

SMILES	INHIBITION [%]	INHIBITION (2 µM)
CSCC(C)(O)CNS(=O)(=O)c1cccc(C)c1 (stereo not given)	9.27	
Cn1c(C2CC2)nc2c1CCN(Cc1nc3ccccc3s1)C2	14.59	
CCCSCC(=O)N1CCC2(CC1)CC(c1ccccc1)CN(C)C2 (stereo not given)	33.16	
O=c1[nH]c(-c2cccnc2)nc2c1CCN(S(=O)(=O)N1CCCC1)C2	-15.3	
CCC1=N[C@@]2(CC[C@@H]3CN(CC4CC4)C[C@@H]32)C(=O)N1	-26.61	
COc1ccc(CNC(Cc2ccsc2)c2ncccc2C)cc1OC (stereo not given)	-31.69	
CCOCC1CN(c2ccc(C)nn2)Cc2cnn(CC)c21 (stereo not given)	-3.65	
Cc1cc(C)c(CNC(=O)CC2CCCO2)c(=O)[nH]1 (stereo not given)	-36.34	
Cc1cccc(S(=O)(=O)N2CSCC2C(=O)NCC2CC2)c1 (stereo not given)	3.89	
COCCCN1Cc2cccc(NC(=O)c3cc(F)ccc3F)c2C1	-9.01	
CCn1nc(C)c(NC(=O)CN2CC[C@H](CO)[C@@H](O)C2)c1C	7.29	
Cc1cnn(CC(C)NCc2cccnc2)c1 (stereo not given)	8.13	
O=C(NCC1CCN(Cc2ccsc2)CC1)NC1CC1	-18.04	
COCCCNC(=O)CN(C)C(=O)c1ccc(-n2cccc2)cc1O	-44.96	
CNC(=O)C1CCN(c2ncc3c(n2)CCN3c2ccccc2)C1 (stereo not given)	51.96	
Nc1nc2c(c(NCc3nccs3)n1)CCN(CC1CCCC1)CC2	-1.29	
Cc1ccc(OCC(=O)NC2CCN(S(C)(=O)=O)CC2)cc1	30.88	
Cc1cnn(CC2CN(Cc3cccc(C(=O)N(C)C)c3)CCO2)c1 (stereo not given)	18.46	
O=C(O)c1cccc(C2CCCN(S(=O)(=O)C3CC3)C2)c1 (stereo not given)	47.68	
O=C(C1CCOCC1)N1C[C@@H]2CC[C@H]1CN(Cc1ccncc1)C2	-21.32	
COC(=O)C1CN(CC(=O)Nc2cccc(OC)c2)c2ccccc21 (stereo not given)	43.88	
CC(=O)NCCCSC1CCN(c2c(F)cccc2F)C1=O (stereo not given)	41.07	

SMILES	INHIBITION [%]	INHIBITION (2 µM)
O=C(Nc1ccc(F)c(-n2cccc2)c1)NC1(CCO)CCOCC1	-13.38	
CCc1c(C)nn2c(O)cc(C3CCN(C(=O)c4ccccn4)C3)nc12 (stereo not given)		-16.2% and -18.64%
COCc1nnc(C(=O)N(C)Cc2ccc(OC)cc2)o1	14.55	
CCc1nc2ccccc2c(=O)n1CC1(O)CCN(S(C)(=O)=O)CC1	-37.18	
CCn1c(N)nc2cc(C(=O)N3CCCN(C)CC3)cnc21	63.1	
NC(=O)c1cc(C2CCCN(C(=O)CCc3ccccn3)C2)n[nH]1 (stereo not given)	-0.71	
Cn1cccc1C(=O)N1CCN(CC2CC2)c2ncccc2C1	8.13	
CN(C)c1ccc(C(=O)N2CCN(Cc3cscn3)CC2)cn1	19.18	
CN(Cc1cccc2ncccc12)C(=O)CCC(F)(F)F	-22.2	
COC(=O)c1cnc2c(c(C)nn2C)c1OC	-8.44	
COCCN(Cc1nccs1)C(=O)c1cc(-c2ccc(C)s2)n[nH]1	31.51	
O=C(NCc1nccs1)N1CCOC(c2ccccc2Cl)C1 (stereo not given)	-71.45	
O=C(c1n[nH]c2c1CN(C1CCOCC1)CC2)N1CCCC1	30.95	
CC[C@H]1N(CC2CCC2)CCC[C@]12CCC(=O)N2Cc1ccncc1	65.54	
CC(Cn1cccn1)NCc1nc(-c2cccc(Cl)c2)no1 (stereo not given)	73.05	
CCc1nnc2n1CCN(C(=O)c1cc3cc(C)ccc3[nH]1)C2	37.68	
Cc1nc(CO[C@@H]2CN(Cc3ccc(F)cc3)[C@@H]3COC[C@@H]32)cs1	-17.76	
CCc1nnc2n1CCN(Cc1nc(-c3ccoc3)no1)C2	73.05	
CCCS(=O)(=O)N1CCC2(CCCN(Cc3cccc(F)c3F)C2=O)C1 (stereo not given)	50.59	
Cc1ccc(C2COCCN2C(=O)c2ccc(CN(C)C)cc2)o1 (stereo not given)	27.84	
Cc1cccc(C(=O)N2CC(=O)N(c3ccccc3Cl)CC2C)n1 (stereo not given)	6.75	

Source: ChEMBL document CHEMBL4513216, “Probing the Open Global Health Chemical Diversity Library for Multistage-Active Starting Points for Next-Generation Antimalarials” (ACS Infect Dis, 2020)
